PubChem BioAssay (NCI)
Compounds without any hit were thinned out: in the full panel of roughly 83,000, 20% have a hit.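 48-hour exposure, single concentration, 96-well plates; percent growth endpoint where 0 means no net growth. Active: below 10.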 Calls of active or inactive are those of the source.

Each molecule was assayed on SF-539 CNS (assay: NCI-60 one-dose screen, 48 h (100 = growth as untreated, 0 = no growth, -100 = all killed)). Conditions: 10 µM unless noted.

Row | SMILES | growth
1 | CCC1CCc2nc3sc(C(=O)Nc4ccccc4F)c(N)c3cc2C1 (stereo not drawn) | 75% (inactive)
2 | Cc1nn(-c2ccc(Cl)cc2)c(=O)n1CCOc1ccccc1Cl | 108% (inactive)
3 | COc1cc(/C=C2\CCCC3=C2NC(C)=NC3c2cc(OC)c(OC)c(OC)c2)cc(OC)c1OC (stereo not drawn) | 13.5% (inactive)
4 | c1ccc([P+](CCC[P+](c2ccccc2)(c2ccccc2)c2ccccc2)(c2ccccc2)c2ccccc2)cc1 | 88% (inactive)
5 | CC1=C(C#N)C(C)(C)C(C#N)=C(C)N1 | 99.3% (inactive)
6 | COc1cc(C(=O)OCCCCCCCCCCC[P+](c2ccccc2)(c2ccccc2)c2ccccc2)ccc1O | -57.3% (active)
7 | Nc1c(C(=O)Nc2ccccc2)sc2nc3c(cc12)CCCCC3 | 7.96% (active)
8 | COc1cccc(C2CC(=O)Nc3c2c(C)nn3-c2nc3ccccc3[nH]2)c1OC (stereo not drawn) | 99.7% (inactive)
9 | COc1cc(C(=O)/C=C/c2cc(C(=O)c3cc(OC)c(OC)c(OC)c3)ccc2OC)ccc1N | -53.2% (active)
10 | COc1ccc(NC(=O)c2cc3ccccc3nc2Nc2cc(OC)c(OC)c(OC)c2)cc1 | 68.3% (inactive)
11 | O=S(=O)(O)CCl | 101% (inactive)
12 | O=C(CN1CCOCC1)Nc1ccc(-c2nc3ccccc3s2)cc1 | 89.7% (inactive)
13 | COc1cc(/C=C\c2cc(OC)c(OC)c(OC)c2)cc(N/C=C\C(=O)c2c[nH]c3ccccc23)c1OC | -95.2% (active)
14 | CC(C)C[C@H](NC(=O)[C@@H](Cc1ccccc1)n1ccc(Nc2ccccc2)cc1=O)B(O)O | -17.7% (active)
15 | Cc1ccc2c(c1)C(=O)C(c1c(-c3[nH]c(=O)c4ccc(C)cc4c3O)c(O)c3ccccc3c1O)=NC2=O | 61.1% (inactive)
16 | C=CCn1c(C)nc2ccc(Nc3nc(Nc4ccc(F)cc4)nc4ccccc34)cc21 | 73% (inactive)
17 | COc1ccccc1CNCCCN1C(=O)c2ccc3c4c(ccc(c24)C1=O)C(=O)N(CCCNCCCCNCCCCN)C3=O | 11% (inactive)
18 | COc1ccc2c(c1)C(=O)/C(=C/c1ccc(O)cc1)O2 | 80.2% (inactive)
19 | COc1ccc(-c2cn[nH]c2-c2cc(OC)c3c(c2)OCO3)cc1 | -28.7% (active)

Row | SMILES | growth
20 | CCCCCCCCCCCCNC(=S)N/N=C/c1ccc(Cl)c(Cl)c1 | 94.2% (inactive)
21 | O=C1Nc2ccc(Br)cc2C1=N/C=c1\[nH]c(=O)/c(=C/c2ccc(Cl)cc2)s1 | 90.7% (inactive)
22 | O=C(CNc1c(Cl)cccc1Cl)Nc1ccc(-c2nc3ccccc3s2)cc1 | 79.9% (inactive)
23 | CCn1c(=O)c2c(=O)c3c4c(oc3oc2c2ccccc21)C(=O)c1ccccc1C4=O | 89.9% (inactive)
24 | CN1CCN(c2ccc3cc(-c4nc5ccccc5[nH]4)c(=O)oc3c2)CC1 | 93.5% (inactive)
25 | COc1ccc(OC)c(C(=O)c2oc3ccc(Br)cc3c2N)c1 | -44.4% (active)
26 | Cc1ccc(Cn2c(-c3nonc3N)nc3ccccc32)cc1 | 80.4% (inactive)
27 | Cc1ccc(S(=O)(=O)NCCCNc2nccc(-c3c(-c4ccccc4)nc4sccn34)n2)cc1 | 82.5% (inactive)
28 | COC1=CC(c2ccc[nH]2)=N/C1=C\c1[nH]c(C)c(C(=O)CCCCC(=O)Oc2ccc3c(c2)CCC2C3CC[C@]3(C)[C@@H](O)CC[C@@H]23)c1C (stereo partly drawn) | 65.9% (inactive)
29 | Cc1cccc(NC(=O)c2sc3nc4c(cc3c2N)CCC4)c1C | 1.33% (active)
30 | Nc1c(C(=O)Nc2c(Cl)cccc2Cl)sc2nc3c(cc12)CCCCC3 | 38.2% (inactive)
31 | COc1cc(OC)c(C(=O)/C=C/c2ccc(C(F)(F)F)cc2)c(OC)c1 | 68.7% (inactive)
32 | Cn1c(-c2nonc2NC(=O)c2ccc(F)cc2)nc2ccccc21 | 103% (inactive)
33 | CCOC(=O)C1=C(CSC(=S)N(C2CCCCC2)C2CCCCC2)N(C)C(=O)NC1c1ccccc1 (stereo not drawn) | 71.6% (inactive)
34 | COC12CC(=O)C(C(C)=O)=C(O)C1(C)c1c(O)c(C)c(O)c(C(C)=O)c1O2 (stereo not drawn) | 78.5% (inactive)
35 | COc1ccc(C2=CC(c3ccc(Oc4ccnc5cc(Cl)ccc45)c(OC)c3)c3c(nc(OC)[nH]c3=O)N2)cc1 (stereo not drawn) | 105% (inactive)
36 | COc1ccc(Cn2cc(COc3cc(/C=C/C(=O)c4cc(OC)c(OC)c(OC)c4)ccc3OC)nn2)cc1 | 49.2% (inactive)
37 | O=C(Nc1ccc(OCc2nnc(-c3ccc(Cl)cc3)o2)c(F)c1)Nc1ccc(Cl)c(Cl)c1 | 45% (inactive)
38 | O=C(CNc1ccc(Cl)cc1)Nc1ccc(-c2nc3ccccc3s2)cc1 | 78.1% (inactive)
